KB-V1 MDR tox = KB-V1 MDR subline cytotoxicity | KB-V1 MDR cells viability, CellTiter-Glo, 72 h | Potency, µM (top dose mostly 46.1 µM), hits mostly cytotoxic | 400,000 tested, 3.4% active | AID 1347076; further: on the % scale 0 is the no-effect control and ±100 the full control effect; nearly all actives have a fitted effect of over 60% in size
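qHTS viability screen in drug-selected KB-V1 MDR cells: 72 h compound treatment at 37 degrees C, ATP luminescence end point.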
ATXN2 expr inh = reduces ATXN2 reporter expression in HEK-293 cells; HEK-293 ATXN2-luciferase reporter, luminescence, 24 h; Potency, µM (top dose mostly 57 µM), for the others: top-dose activity change, negative = inhibition, hits mostly inhibitors; 360,000 tested, 0.72% active; further: on the % scale 0 is the no-effect control and ±100 the full control effect; nearly all actives have a fitted effect of over 55% in size
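ATXN2-luciferase reporter cells (luciferase flanked by upstream and downstream ATXN2 gene portions) were treated 24 h at 37 °C with compounds at up to 57 uM. SteadyGlo luminescence gave expression; GF-AFC fluorescence gave viability.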
HT1080NT lethal = kills 2HG-producing HT-1080-NT fibrosarcoma cells. 360,000 tested, 1.6% active. HT-1080-NT fibrosarcoma viability, CellTiter-Glo ATP luminescence, 48 h. AID 686970. Potency, µM (titrated, usually from 46.1 µM), inactives show at the highest dose activity, negative = less viability, most hits filed as cytotoxic;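 further: NT is the 2HG producing partner of a matched IDH1 knockdown line; 0% = DMSO-treated cells and -100% = media-only wells without cells; nearly all actives have a fitted effect of over 55% in size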
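HT-1080-NT fibrosarcoma cells (2HG-overproducing), 750 cells/well in RPMI with 5% FBS, dosed after 2 h and incubated 48 h at 37C. CellTiter-Glo luminescence normalized to DMSO and no-cell wells; concentration-response curves fitted and classed.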
ATXN viability = viability counter-screen for ATXN expression inhibitors; AID 651635; S2 cells (HEK-293 line with an ATXN2-luciferase reporter) viability, CellTiter-Fluor protease fluorescence, 24 h; Potency, µM (highest dose often 56.7 µM), hits mostly cytotoxic; 400,000 tested, 0.49% active; further: nearly all actives have a fitted effect of over 40% in size
KB-3-1 tox = kills parental KB-3-1 adenocarcinoma cells | KB-3-1 viability, CellTiter-Glo ATP luminescence, 72 h | Potency, µM (top dose mostly 46.1 µM), usual class: cytotoxic | 400,000 tested, 1.4% active; further: on the % scale 0 is the no-effect control and ±100 the full control effect; nearly all actives have a fitted effect of over 60% in size
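72 h, 37 °C compound treatment of KB-3-1 parental cells; CellTiter-Glo added, 10 min, luminescence read. Data corrected against DMSO-only plates and normalized before curve fitting.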
HT1080 IDH1KD tx = HT-1080 IDH1 knockdown cell toxicity (counter line); HT-1080 IDH1 knockdown viability, ATP luminescence, 48 h; Potency, µM (titrated, usually from 46.1 µM), inactives show at the top dose activity, negative = toxicity, usual class: cytotoxic; 360,000 tested, 2% active;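 further: 0% = DMSO wells and -100% = cell-free medium wells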
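Assay cells: HT-1080 with IDH1 knockdown, 750 per well, RPMI/5% FBS. Exposure: 48 h at 37 °C following 2 h pre-incubation. Read: CellTiter-Glo luminescence; fitted concentration-response, curve class assigned.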
Active calls of the source: *; i = inactive; ? = inconclusive; · = no result given; ! = not active in a repeat; [ ] = remark or other dose. An excerpt weighted towards active compounds, which were near 6.2% of everything screened. The call rests on the fitted dose curve; in most records, active means well fitted curve in the direction sought with a large enough effect; inconclusive means small, poorly fitted or top-dose-only effect, or another doubt; inactive means no such curve, though single readings can be large; an effect the other way counts as inactive or inconclusive. Potency means the concentration at half of the fitted maximal effect.

SMILES	KB-V1 MDR tox	ATXN2 expr inh	HT1080NT lethal	ATXN viability	KB-3-1 tox	HT1080 IDH1KD tx
Cc1ccc2c(c1C)-c1c(ccc(C)c1C)C(=O)C2=O	0.65µM*	?	5.8µM*	?	3.3µM*	10µM*
CCOC(=O)Nc1nc(-c2ccccc2)c(C(=O)c2ccc(Cl)cc2)s1	1.3µM*	-12%	?	?	1.2µM*	0.52µM*
O=C(CSc1ccc(-c2ccco2)nn1)NCc1ccc(F)cc1	i	10%	-3%	i	i	-6%
CCOC(=O)N(C)c1c(CC)nc2c(OCc3ccccc3C)cccn12	16µM*	?	4%	i	?	5%
COc1ccccc1OCC(=O)Nc1cc(S(=O)(=O)N2CCCCC2)ccc1N1CCCCC1	i	-1%	7%	i	i	4%
O=C(CN1CCN(c2ncccn2)CC1)Nc1ccccc1-n1cccc1	12µM*	-7%	0%	i	i	5%
COc1ccc(Sc2ccccc2CN(C)C)cc1OC	i	0%	-2%	i	i	-9%
COc1cccc(C(=O)Nc2c3c(nc4c2CCC4)CCCC3)c1	15µM*	5%	0%	i	i	8%
CCn1c(CSc2nc(C)cc(C)n2)nnc1SCC(=O)N1CCCc2ccccc21	21µM*	2%	7%	i	i	-3%
CC1CCN(C(=O)c2cccc(NC(=O)c3nsc4ccccc34)c2)CC1	i	-29%	·	?	i	·
Cc1ccccc1-c1noc(CCC(=O)Nc2cccc(C)c2C)n1	?	-2%	·	i	i	·
Cc1onc(-c2ccccc2Cl)c1C(=O)Nc1cccc2cccnc12	12µM*	-9%	-26%	i	i	?
COc1cc(/C=C/c2cncc(/C=C/c3cc(OC)c(OC)c(OC)c3)c2)cc(OC)c1OC	i	·	·	·	i	·
CCC(C)NCC(=O)Nc1cc(S(=O)(=O)N(CC)c2ccccc2)ccc1Cl (centres undefined)	i	-6%	-20%	?	?	-12%
CCOc1ccccc1Nc1nnc(SCC(=O)Nc2nc(-c3ccc(OC)cc3)cs2)s1	i	-10%[11.3 µM]	-5%	i	i	9%
O=C(N/C=C/c1ccccc1)c1cccc([S+](=O)([O-])Nc2ccccc2F)c1	?	·	·	·	i	·
Cc1ccc(S(=O)(=O)c2nc(-c3ccccc3)oc2SCC(=O)NC2CCCCC2)cc1	i	4%	·	i	i	·
CCN1C(=O)C(Cc2nc3ccccc3c(=O)n2-c2ccccc2)c2ccccc21 (centres undefined)	4.1µM*	5%	-11%	i	i	-12%
CNc1ncnc2c1ncn2[C@@H]1O[C@H](CO)[C@@H](O)[C@H]1O	i	63%	14%	i	i	12%
COc1ccc(/C(O)=C/c2nc3ccc(C(=O)NCCc4cccc(C)c4)cc3[nH]c2=O)cc1OC	i	?	8%	?	10µM*	17%
COc1ccc(OCCNc2cc(N3CCOCC3)ccc2[N+](=O)[O-])cc1	?	-15%	?	?	i	?
CSc1ccc(CN(C)Cc2nc3cc(C(F)(F)F)ccc3c(=O)[nH]2)cc1	23µM*	-19%	-1%	i	i	-2%
Cc1ccc(S(=O)(=O)NC2=C(N3CCN(Cc4ccccc4)CC3)C(=O)c3ccccc3C2=O)cc1	i	4%	-11%	i	i	-9%
O=S(=O)(c1ccccc1C(F)(F)F)N1CCN(c2nc(-c3cccs3)nc3ccccc23)CC1	i	·	·	·	i	·
COc1ccc(C2C(=O)N(CCc3ccccc3)CC(=O)N2C2CCCCC2)cc1 (centres undefined)	3.7µM*	-2%	-6%	i	i	?
SMILES	KB-V1 MDR tox	ATXN2 expr inh	HT1080NT lethal	ATXN viability	KB-3-1 tox	HT1080 IDH1KD tx
Cc1cc(C)c(C(N)=O)c(SCC(=O)c2ccc(Cl)cc2)n1	i	0%	0%	i	i	-6%
O=C(NCc1ccc(Cl)cc1)C1CCN(S(=O)(=O)c2ccc3c(c2)CCCN3C(=O)C2CCC2)CC1	i	-13%	·	?	?	·
CCN(CC)c1ccc(N=Cc2ccc([N+](=O)[O-])o2)cc1	i	0%	18µM*	i	18µM*	?
CCc1ccccc1NC(=O)CN(C)C(=O)CSc1nnc(Nc2ccc(C)cc2)s1	15µM*	-2%	-8%	i	i	0%
CCCCNS(=O)(=O)c1ccc(S(=O)(=O)N2CCC3(CC2)OCCO3)cc1	16µM*	-1%	2%	i	i	3%
COc1cc(=O)n2c(c1C(=O)NCc1ccco1)CCN(Cc1c(F)cccc1F)CC2	·	·	·	i	·	·
COc1ccc(Nc2nnc(SCc3cn4c(C)cccc4n3)s2)cc1	?	0%	-15%	i	12µM*	-23%
COc1cccc(CN2C(=O)NC(C)(C3CCN(Cc4cnn(C)c4C)CC3)C2=O)c1OC (centres undefined)	·	·	·	i	·	·
O=c1cc(-c2ccccc2Cl)oc2ccc([N+](=O)[O-])c(O)c12	i	10%	2%	i	i	-4%
CC1=NNC(=O)/C1=C\c1cn(-c2ccccc2)nc1-c1ccc(Cl)cc1	16µM*	13µM*	7.3µM*	·	26µM*	5.8µM*
CCn1nc(C)c2c(-c3ccccc3)cc(=O)n(C(C)C(=O)NCc3ccc(C)cc3)c21 (centres undefined)	i	-37%	·	?	i	·
COc1ccc2nc3sc(C(=O)N4CCN(C)CC4)cc3cc2c1	i	8%	-3%	i	i	-5%
CCCn1c(Cc2ccccc2)n[nH]c1=S	i	-2%	4%	i	i	8%
Cc1ccc(S(=O)(=O)N2CCN(C(=O)Cc3ccc4c(c3)OCCO4)CC2)cc1C	4.1µM*	-24%	-5%	i	i	-7%
Cc1ccc(S(=O)(=O)Nc2ccc(S(=O)(=O)NC(C)(C)C)cc2)cc1	18µM*	-2%	-6%	i	?	3%
CC1CCN(S(=O)(=O)N2CCCC(C(=O)NCc3ccc(F)cc3)C2)CC1 (centres undefined)	i	-19%	-7%	i	i	-3%
N#C/C(=C\c1ccc([N+](=O)[O-])cc1)C(=O)NCCCn1ccnc1	i	-3%	14%	i	?	-9%
O=C(NCc1ccccc1Cl)c1ccccc1CCc1ccccc1	i	·	-9%	i	i	-10%
COc1cccc(-c2cc(C(=O)Nc3ccccc3)c3ccccc3n2)c1	?	20%	-1%	i	i	9%
CC(C)CCn1c(=O)c2ccccc2n2c(CCl)nnc12	i	?	18µM*	?	?	?

From PubChem
